Bioassay records (PubChem BioAssay)
Rows were chosen to be rich in hits. Some 3.9% of all compounds tested hit in one or more screens of this group.
PHOSPHO1 block: PHOSPHO1 (human) inhibition. Q8TCT1. recombinant PHOSPHO1, absorbance phosphatase assay. inhibition, % at 13.3 µM. 290,000 tested, 1.1% active. AID 1565; in the data active = inhibition above about 60%
SKKanGAS inh: blocks kanamycin growth of S. pyogenes SKKanGAS strain; BacTiter-Glo, 6 h; inhibition, % at 7.5 µM; 300,000 tested, 1.3% active; AID 1662;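 active = mean replicate score, as percent of positive control median, at least 50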;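 also: strain carries kanamycin resistance gene driven by streptokinase promoter and grows in 40 µg/ml kanamycin; loss of luminescence reflects streptokinase promoter inhibition or plain growth inhibition; 0% = median of DMSO wells and 100% = positive control at its reference dose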
Platelet DG rel: modulates dense granule release in human platelets; human platelet-rich plasma, SFLLRN dense granule ATP release, luminescence; inhibition, %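 (compounds screened at 7.5 µM in platelet-rich plasma)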; 300,000 tested, 0.22% active;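 active = mean replicate score, as percent of positive control, at or above 50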
WT yeast gro inh: growth inhibition of WT yeast, mitochondrial fusion screen; mitochondrial fusion phenotypic screen, WT strain; inhibition, % at 10 µM; 190,000 tested, 2.1% active; AID 1362; in the data active = inhibition above about 58%; tested in S. cerevisiae
TPT1 inh: blocks Candida albicans tRNA 2'-phosphotransferase; 300,000 tested, 0.81% active; recombinant caTPT1, FP RNA substrate dephosphorylation; AID 1962; inhibition, % at 5 µM;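 active = inhibition above the mean of all tested compounds plus 3 SD, set per screening campaign, cut at about 24% in these data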;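 also: plate controls were DMSO alone for no effect and ferristatin control at 100 nM for full effect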
Rtt109 Vps75: inhibitors of Candida albicans Rtt109/Vps75 histone acetyltransferase; 330,000 tested, 0.16% active; inhibition, % at 34.9 µM; AID 540336; purified Rtt109/Vps75, ThioGlo CoA-SH fluorescence, 4 h;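 active = inhibition of at least 50% in every replicate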
Target sequence (Q5AAJ8 whole entry, looked up): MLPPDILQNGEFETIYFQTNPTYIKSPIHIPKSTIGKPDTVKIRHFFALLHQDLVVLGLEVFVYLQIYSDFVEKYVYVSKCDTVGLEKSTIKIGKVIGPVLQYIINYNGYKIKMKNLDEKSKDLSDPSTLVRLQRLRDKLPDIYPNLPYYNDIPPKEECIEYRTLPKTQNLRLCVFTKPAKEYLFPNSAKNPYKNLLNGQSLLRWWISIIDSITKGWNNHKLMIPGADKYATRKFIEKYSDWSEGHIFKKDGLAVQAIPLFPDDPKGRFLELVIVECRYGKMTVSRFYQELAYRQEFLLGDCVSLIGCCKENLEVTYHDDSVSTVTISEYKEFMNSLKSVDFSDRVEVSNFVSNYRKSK
* = called active by the depositor.

Screening CCOC(=O)c1csc(NC(=O)C2=COCCO2)n1 returned PHOSPHO1 block 71*, SKKanGAS inh -1, Platelet DG rel -5, TPT1 inh 1 and Rtt109 Vps75 -14.
Screening CCC(C)N(C(=O)CSc1nnc2ccccn12)C1CCS(=O)(=O)C1 (centres undefined) returned Rtt109 Vps75 -9.
For CC(C)(C)c1ccc(CSc2nnc(-c3ccccn3)n2Cc2ccco2)cc1 the results were PHOSPHO1 block 49, SKKanGAS inh 45, Platelet DG rel 3, WT yeast gro inh 64*, TPT1 inh -2 and Rtt109 Vps75 -7.
For CC(=O)Nc1sc(NC(=O)c2ccc([N+](=O)[O-])cc2)nc1-c1cccs1 the results were PHOSPHO1 block 11, SKKanGAS inh 56*, Platelet DG rel -3, TPT1 inh 3 and Rtt109 Vps75 3.
Screening c1ccc(-c2cc(-c3ccncc3)nc3ccc4ccccc4c23)cc1 returned PHOSPHO1 block -2, SKKanGAS inh 100*, Platelet DG rel 0, WT yeast gro inh 7, TPT1 inh -1 and Rtt109 Vps75 1.
`CC1(C)N=C(N)N=C(N)N1c1ccccc1` gave PHOSPHO1 block -1, SKKanGAS inh 105*, Platelet DG rel -5, WT yeast gro inh -10, TPT1 inh 1 and Rtt109 Vps75 2.
`COc1cccc(-c2nc(CS(=O)(=O)CC(=O)Nc3ccccc3Cl)c(C)o2)c1` gave PHOSPHO1 block 9, SKKanGAS inh 22, Platelet DG rel -5, TPT1 inh 3 and Rtt109 Vps75 6.
Screening Cc1cc(C)c2nc(N3CCC(C(=O)N4CCN(C(=O)c5ccco5)CC4)CC3)sc2c1 returned PHOSPHO1 block -11, SKKanGAS inh -5, Platelet DG rel -8, WT yeast gro inh 16, TPT1 inh -7 and Rtt109 Vps75 0.
`Cc1cccc(N2CCN(C(=O)c3cc(COc4ccc(F)c(F)c4)on3)CC2)n1` gave PHOSPHO1 block 44, SKKanGAS inh -7, Platelet DG rel 1, TPT1 inh -4 and Rtt109 Vps75 0.
`Cc1ccc(S(=O)(=O)Nc2cccc3ncccc23)cc1` gave PHOSPHO1 block 51, SKKanGAS inh 0, Platelet DG rel 14, TPT1 inh 0 and Rtt109 Vps75 -2.
Screening Cc1cc(Br)ccc1NC(=O)C1CCN(C(=O)c2ccco2)CC1 returned PHOSPHO1 block 45, SKKanGAS inh -9, Platelet DG rel -3, TPT1 inh 3 and Rtt109 Vps75 -8.
Screening CCN(CC)c1ccc(/C=N/NC(=O)c2ccccn2)cc1 returned PHOSPHO1 block -3, SKKanGAS inh -4, Platelet DG rel 4, TPT1 inh -1 and Rtt109 Vps75 -9.
Screening CCCCN(CC)S(=O)(=O)c1ccc(C(=O)N(CCCN(C)C)c2nc3cc(C)cc(C)c3s2)cc1 returned PHOSPHO1 block 32, SKKanGAS inh -2, Platelet DG rel 6, WT yeast gro inh 96*, TPT1 inh -1 and Rtt109 Vps75 7.
Screening Cc1ccc(NC(=S)Nc2ccc(OC(F)F)c(Cl)c2)cc1F returned PHOSPHO1 block 8, SKKanGAS inh inconclusive, Platelet DG rel 1, WT yeast gro inh 85*, TPT1 inh -2 and Rtt109 Vps75 3.
N#Cc1c(-c2ccccc2)cc(-c2ccccc2)[nH]c1=O was read as PHOSPHO1 block -20, SKKanGAS inh 1, Platelet DG rel -1, TPT1 inh -3 and Rtt109 Vps75 -12.
`Cc1ccc(NS(=O)(=O)c2cc(C(=O)Nc3cccc([N+](=O)[O-])c3)ccc2C)cc1` gave PHOSPHO1 block -22, SKKanGAS inh 18, Platelet DG rel 1, WT yeast gro inh 64*, TPT1 inh 1 and Rtt109 Vps75 -1.
For Nn1c(SCC(=O)Nc2ccc3c(c2)OCCO3)nnc1C(F)(F)F the results were PHOSPHO1 block 91*, SKKanGAS inh 0, Platelet DG rel 5, WT yeast gro inh -10, TPT1 inh 0 and Rtt109 Vps75 3.
For CC1=C(C(N)=O)C(c2ccc(Br)cc2)n2nc(CCCO)nc2N1 (centres undefined) the results were PHOSPHO1 block -6, SKKanGAS inh 0, Platelet DG rel 6, TPT1 inh 22 and Rtt109 Vps75 -6.
Screening CCN(Cc1ccccc1)C(c1cc2ccc(C)cc2[nH]c1=O)c1nnnn1CCOC (centres undefined) returned PHOSPHO1 block 99*, SKKanGAS inh 0, Platelet DG rel 1, WT yeast gro inh 27 and TPT1 inh -3.
COc1ccc(S(=O)(=O)N(C)CC(=O)Nc2ccc3c(c2)OCO3)cc1OC was read as PHOSPHO1 block -3, SKKanGAS inh -4, Platelet DG rel 71*, WT yeast gro inh 1, TPT1 inh -4 and Rtt109 Vps75 1.
Cc1ccc(NC(=O)NCCSc2ccc(C)cc2)cc1 was read as PHOSPHO1 block 32, SKKanGAS inh -8, Platelet DG rel 16, WT yeast gro inh -9, TPT1 inh 0 and Rtt109 Vps75 8.
For COc1ccccc1NC(=O)Nc1nc(CC(=O)Nc2ccc(OC)c(OC)c2)cs1 the results were SKKanGAS inh 4, Platelet DG rel 0, TPT1 inh 0 and Rtt109 Vps75 20.
Screening CCCC[C@@H]1C[C@H]1[C@@H](NC(=O)c1ccco1)c1ccc(Cl)cc1 returned PHOSPHO1 block -14, SKKanGAS inh 17, Platelet DG rel 2, WT yeast gro inh 73*, TPT1 inh -1 and Rtt109 Vps75 0.
CC(=O)Oc1ccc(/C=C/c2nc3ccccc3c(=O)o2)cc1 was read as PHOSPHO1 block 14, SKKanGAS inh 3, Platelet DG rel 83*, TPT1 inh 2 and Rtt109 Vps75 13.
`O=C(NCCCn1ccnc1)c1ccc(OCC(F)(F)F)cc1` gave SKKanGAS inh 7, Platelet DG rel 7, TPT1 inh -5 and Rtt109 Vps75 6.
`COC1c2ccccc2C(=O)N1Cc1ccc(F)cc1` (centres undefined) gave SKKanGAS inh 6, Platelet DG rel 1, TPT1 inh -4 and Rtt109 Vps75 -1.
Screening O=c1c2cc(N3CCOCC3)ccc2[nH]c(=S)n1Cc1ccc(Cl)cc1 returned PHOSPHO1 block 82*, SKKanGAS inh 20, Platelet DG rel -1, WT yeast gro inh 22, TPT1 inh 4 and Rtt109 Vps75 6.
Screening CCc1ccc(C(=O)/C=C/c2ccc([N+](=O)[O-])o2)cc1 returned PHOSPHO1 block 9, SKKanGAS inh 44, Platelet DG rel -2, WT yeast gro inh 60*, TPT1 inh 13 and Rtt109 Vps75 6.
Cc1ccc(Sc2ncnc3onc(C)c23)c(C)c1 was read as PHOSPHO1 block 18, WT yeast gro inh 61* and Rtt109 Vps75 -7.
